Z-score and composite z-score data for nine compounds are collected here from PubChem BioAssay.

Molecules are shown by their SMILES. The source made the active and inactive calls.

Test [1] in a line: E. coli DRC41 culture turbidity changes, primary screen, E. coli filamentation inducer project, strain DRC41, OD650, 48 h (AID 1152).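 Note: E. coli MC1000 strain DRC41 lacking acrAB efflux pump and sulA.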 The note with it: E. coli DRC41 (acrAB sulA), higher = more signal, called active from +8 up or from −8 down.
Test [2] in a line: small-molecule binders of probe aLefty1, primary screen, biochemical, small-molecule microarray, 635/667 nm fluorescence (AID 1153).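 Note: score merges spot fluorescence with signal-to-noise ratio from the scanned slide images.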 To be noted: higher = more signal.
Test [3] in a line: PSAC antagonists in infected red cells, primary screen, cell-based, P. falciparum Indochina, OD700, 1 h (AID 1154). To be noted: P. falciparum Indochina infected RBC osmotic lysis, higher = more signal, called active from +8 up or from −8 down.
A short description of test [4]: PSAC antagonists in infected red cells, primary screen, cell-based, P. falciparum Indochina, OD700, 2 h (AID 1155).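 Note: lysis reports solute entry through the parasite surface anion channel PSAC; channel blockers reduce lysis of infected cells.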 To be noted: P. falciparum Indochina infected erythrocytes, osmotic lysis OD700; higher = more signal, called active from +8 up or from −8 down.
The nature of test [5]: osmotic lysis modulators in infected erythrocytes, primary screen, PSAC antagonist project, cell-based, P. falciparum Indochina, OD700, 3 h (AID 1156). The note with it: higher = more signal, called active from +8 up or from −8 down.
A short description of test [6]: PSAC antagonists in infected red cells, primary screen, cell-based, P. falciparum Indochina, OD700, 18 h (AID 1157). The note with it: P. falciparum Indochina infected erythrocytes, osmotic lysis OD700, 18 h; higher = more signal, called active from +8 up or from −8 down.
A short description of test [7]: modulators of S6 phosphorylation in cells, primary screen, cell-based, A549, cytoblot, luminescence, serum-stimulated (AID 1158).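 Note: serum-stimulated A549 lung adenocarcinoma cells; signal is phosphorylated S6 detected by cytoblot immunostaining with HRP secondary.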 To be noted: A549 phospho-S6 cytoblot, 5 h, higher = more signal.
Test [8] concerns the target NADPH oxidase 2 (Homo sapiens) (UniProt P04839). The experiment in a line: NOX2-dependent H2O2 signal modulators, primary screen, NOX inhibitor project, cell-based, HEK293-NOX2, PMA-stimulated, Amplex Red fluorescence (AID 1159). Note: test concentration not given here. The note with it: 45 min, higher = more signal, called active from +8 up or from −8 down.
The target of test [9] is NADPH oxidase 4 (Homo sapiens) (UniProt Q9NPH5). The experiment in a line: NOX4-dependent H2O2 signal modulators, primary screen, NOX inhibitor project, cell-based, HEK293-NOX4, tetracycline-induced, Amplex Red fluorescence (AID 1160). To be noted: 45 min, higher = more signal, called active from +8 up or from −8 down.
Test [10] concerns the target NADPH oxidase 5 (Homo sapiens) (UniProt Q96PH1). Kind of test: NOX5-dependent H2O2 signal modulators, primary screen, NOX inhibitor project, cell-based, HEK293-NOX5, Amplex Red fluorescence (AID 1161). To be noted: HEK293-NOX5, ionomycin, 45 min, higher = more signal.
Test [11] is described as follows: A549 cell viability effects, profiling panel, calcein-AM fluorescence, 48 h, basal (AID 1162). Note: test concentration not given here. The note with it: higher = more signal.
Test [12] is described as follows: adipocyte viability effects, profiling panel, cell-based, 3T3-L1 adipocytes, calcein-AM fluorescence, 48 h, basal (AID 1163). Note: test concentration not given here. The note with it: 3T3-L1 adipocytes viability, higher = more signal.
The nature of test [13]: HepG2 cell viability effects, profiling panel, calcein-AM fluorescence, 48 h, basal (AID 1164). Note: test concentration not given here. To be noted: higher = more signal.
Test [14] is described as follows: MM1S cell viability effects, profiling panel, calcein-AM fluorescence, 48 h, basal (AID 1165).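 Note: viability of MM1S multiple myeloma cells under basal unstimulated conditions; test concentration not given here.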 The note with it: higher = more signal.
The nature of test [15]: basal RPMI8226 viability, no added stimulus, profiling panel, cell-based, calcein-AM fluorescence, 48 h, PK04 Diversity Set (AID 1166).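 Note: cells grown under basal conditions without added stimulus; test concentration not given here.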 The note with it: RPMI8226 myeloma viability, higher = more signal.
A short description of test [16]: basal HepG2 mitochondrial membrane potential changes, profiling panel, cell-based, JC-1 fluorescence, 24 h, 100 nL compound (AID 1167). Note: test concentration not given here. The note with it: higher = more signal.
Test [17] can be described thus: basal 3T3-L1 adipocyte mitochondrial potential changes, profiling panel, cell-based, JC-1 fluorescence, 3T3-L1 adipocytes, 24 h, 100 nL compound (AID 1168). Note: test concentration not given here. The note with it: JC-1 mitochondrial fluorescence, higher = more signal, called active from +8 up or from −8 down.
A short description of test [18]: basal RPMI8226 mitochondrial membrane potential changes, profiling panel, cell-based, JC-1 fluorescence, 24 h, 100 nL compound (AID 1169). Note: test concentration not given here. To be noted: RPMI8226 myeloma, JC-1 mitochondrial potential fluorescence, higher = more signal.
Test [19] can be described thus: basal MM1S mitochondrial membrane potential changes, profiling panel, cell-based, JC-1 fluorescence, 24 h, 100 nL compound (AID 1170). Note: test concentration not given here. To be noted: higher = more signal.
Test [20] can be described thus: A549 lung cancer cell viability effects, profiling panel, resazurin fluorescence, 24 h, PK04 Diversity Set (AID 1171). Note: test concentration not given here. The note with it: higher = more signal, called active from +8 up or from −8 down. For orientation: Resazurin is reduced to fluorescent resorufin, in cell work by metabolically active cells.

Chain of NADPH oxidase 5 (Homo sapiens) (Q96PH1 whole entry, looked up): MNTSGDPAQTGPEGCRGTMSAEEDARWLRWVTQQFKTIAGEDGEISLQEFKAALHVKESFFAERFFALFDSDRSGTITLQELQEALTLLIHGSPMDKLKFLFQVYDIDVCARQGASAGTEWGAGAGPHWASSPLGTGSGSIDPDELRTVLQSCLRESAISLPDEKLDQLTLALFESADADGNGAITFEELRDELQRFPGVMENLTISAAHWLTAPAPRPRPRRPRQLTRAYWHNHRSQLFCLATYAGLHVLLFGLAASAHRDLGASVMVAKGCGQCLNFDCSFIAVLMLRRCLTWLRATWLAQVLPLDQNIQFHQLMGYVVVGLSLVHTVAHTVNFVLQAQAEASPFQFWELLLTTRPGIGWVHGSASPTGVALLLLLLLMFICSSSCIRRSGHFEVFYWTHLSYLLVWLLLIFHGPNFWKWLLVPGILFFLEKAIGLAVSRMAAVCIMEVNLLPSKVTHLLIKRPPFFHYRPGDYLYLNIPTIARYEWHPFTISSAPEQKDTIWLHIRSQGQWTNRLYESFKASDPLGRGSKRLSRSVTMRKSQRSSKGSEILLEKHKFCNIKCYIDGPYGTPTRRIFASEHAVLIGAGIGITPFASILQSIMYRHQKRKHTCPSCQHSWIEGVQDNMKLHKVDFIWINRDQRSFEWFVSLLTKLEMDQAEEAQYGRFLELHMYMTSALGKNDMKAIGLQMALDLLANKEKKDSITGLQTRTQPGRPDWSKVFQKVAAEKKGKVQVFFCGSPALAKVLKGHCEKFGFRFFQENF
Chain of NADPH oxidase 4 (Homo sapiens) (Q9NPH5 whole entry, looked up): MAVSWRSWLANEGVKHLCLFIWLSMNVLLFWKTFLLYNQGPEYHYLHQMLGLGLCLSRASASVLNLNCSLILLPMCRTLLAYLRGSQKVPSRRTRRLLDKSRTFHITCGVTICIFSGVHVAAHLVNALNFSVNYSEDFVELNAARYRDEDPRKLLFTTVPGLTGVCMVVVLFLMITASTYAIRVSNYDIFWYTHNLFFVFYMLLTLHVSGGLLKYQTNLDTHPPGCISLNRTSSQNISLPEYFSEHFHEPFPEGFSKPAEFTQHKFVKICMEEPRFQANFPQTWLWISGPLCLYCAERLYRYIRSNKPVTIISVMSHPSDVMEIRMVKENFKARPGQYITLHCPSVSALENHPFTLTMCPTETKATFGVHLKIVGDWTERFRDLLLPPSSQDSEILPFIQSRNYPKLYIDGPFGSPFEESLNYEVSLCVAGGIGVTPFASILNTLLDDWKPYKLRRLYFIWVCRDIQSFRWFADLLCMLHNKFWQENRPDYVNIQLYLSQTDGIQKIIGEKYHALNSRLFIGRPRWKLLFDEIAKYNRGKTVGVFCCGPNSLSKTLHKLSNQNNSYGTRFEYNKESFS
Chain of NADPH oxidase 2 (Homo sapiens) (P04839 whole entry, looked up): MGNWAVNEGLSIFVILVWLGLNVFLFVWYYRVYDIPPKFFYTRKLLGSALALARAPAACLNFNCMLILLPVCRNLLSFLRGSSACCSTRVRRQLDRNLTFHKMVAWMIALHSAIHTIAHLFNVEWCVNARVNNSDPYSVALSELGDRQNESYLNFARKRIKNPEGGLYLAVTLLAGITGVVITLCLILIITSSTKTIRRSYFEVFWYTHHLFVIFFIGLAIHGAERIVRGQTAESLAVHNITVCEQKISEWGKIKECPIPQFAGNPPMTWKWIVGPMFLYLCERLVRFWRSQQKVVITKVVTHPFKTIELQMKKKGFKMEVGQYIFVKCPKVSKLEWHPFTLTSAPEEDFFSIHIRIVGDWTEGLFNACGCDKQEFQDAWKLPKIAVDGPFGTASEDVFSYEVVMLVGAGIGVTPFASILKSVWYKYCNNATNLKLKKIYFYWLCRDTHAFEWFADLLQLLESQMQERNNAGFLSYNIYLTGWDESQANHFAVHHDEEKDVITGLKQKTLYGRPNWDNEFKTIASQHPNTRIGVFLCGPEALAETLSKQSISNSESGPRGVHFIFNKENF

Consider `COC(=O)CC=C[C@@H](C)[C@@H](C=NO[C@@H](C)c1cn([C@H](CO)Cc2ccccc2)nn1)NS(=O)(=O)c1ccc(C)cc1`, for which the z-score in [1] is 0.264 (inactive); in test [3], 0.507 (inactive); in test [4] it was -1.66 (inactive); in [5], -0.598 (inactive); in [6], -1.93 (inactive); in [7], 1.85. The z-score was -0.575 (inactive) in test [8]; 0.328 (inactive) in test [9]; 0.17 in [10]; 0.788 in test [11]; 0.521 in test [12]; 1.35 in test [13]. Moreover, the z-score in test [14] was 0.56; in test [15], 0.593; in test [16], -1.24; in test [17], 0.153 (inactive); in [18] it was -0.249; in [19], -0.648. Besides, the z-score in test [20] was -0.685 (inactive). In addition, the composite z-score in [2] was found to be 0.196.
For `CC(C)(C)N1C(=O)[C@H]2[C@H]3[C@H](O)[C@H](O)CC(=NOCc4ccccc4)[C@H]3CC[C@H]2C1=O`, the z-score in test [1] was 0.254 (inactive); in test [3], 4.05 (inactive); in test [4], 0.54 (inactive); in test [5] it was -0.408 (inactive); in test [6], 0.133 (inactive); in [7], -0.371. The z-score in test [8] was -0.147 (inactive); in test [9], 0.991 (inactive); in [10], 0.765; in test [11] it was 0.156; in [12] it was -0.503; in [13], -1.11. Moreover, the z-score is 0.166 in test [14]; -0.946 in test [15]; -0.736 in test [16]; 0.536 (inactive) in test [17]; -0.492 in test [18]; 0.0361 in test [19]. The z-score in test [20] is 0.727 (inactive). The same compound yielded a composite z-score in [2] of 0.57.
Consider `CO[C@H]1COC(=O)[C@@H](C)COC(=O)[C@H](COCc2ccccc2)NC(=O)CC=C[C@H]1C`, for which the z-score in test [1] is -1.17 (inactive); in test [3], -0.262 (inactive); in [4], 0.149 (inactive); in test [5], -0.0011 (inactive); in test [6], 0.156 (inactive); in [7], 0.503. In addition, the z-score in test [8] is -1.95 (inactive); in test [9], 0.126 (inactive); in test [10], 0.284; in [11] it was 0.362; in test [12], 0.293; in test [13] it was 0.298. Further, the z-score in test [14] is 0.555; in [15] it was 0.34; in test [16], 1.36; in test [17] it was -0.213 (inactive); in test [18] it was 0.529; in [19] it was 2.5. Besides, the z-score in test [20] was 0.266 (inactive). Also, the composite z-score in [2] was -0.0654.
For `CCCNC(=O)OC[C@H]1O[C@H](CCON=C(C)CCN2CCCc3nc(C)c(C)cc32)C=C[C@@H]1Oc1ccc(OC)cc1`, the z-score in test [1] is 0.794 (inactive); in test [3] it was 5.53 (inactive); in test [4], 0.722 (inactive); in [5], 0.99 (inactive); in [6] it was 0.318 (inactive); in test [7] it was -0.546. Moreover, the z-score was -0.995 (inactive) in test [8]; 0.166 (inactive) in [9]; -1.14 in [10]; 0.476 in test [11]; 1.43 in [12]; -0.243 in test [13]. The z-score is -0.878 in [14]; -1.57 in test [15]; 2.15 in [16]; -1.09 (inactive) in test [17]; 0.455 in [18]; 0.023 in [19]. In [20], the z-score is 1.21 (inactive). In [2], this compound gave a composite z-score of -0.0061.
As to `CCOC(=O)[C@H](Cc1ccccc1)NC(=O)CCC1CC(OC(=O)NCc2cccc3ccccc23)CC2(CCCC(COC(=O)NCc3ccccc3)O2)O1` (stereo not given in full), the z-score in test [1] was -1.32 (inactive); in test [3], 4.71 (inactive); in test [4] it was 0.55 (inactive); in test [5], -0.562 (inactive); in test [6], -0.2 (inactive); in [7], 3.91. Moreover, the z-score in [8] was -1.59 (inactive); in [9], -1.2 (inactive); in [10] it was -1.7; in test [11], 0.143; in test [12] it was 0.919; in test [13], -1.03. In addition, the z-score in [14] was 0.418; in [15] it was -0.653; in test [16] it was 1.12; in [17], -0.39 (inactive); in test [18], -0.839; in [19], -1.18. The z-score in [20] is 0.682 (inactive). Moreover, in test [2], the composite z-score came out at 0.0935.
On to `O=C1[C@H]2[C@H]3[C@H](O)[C@H](O)CC(=NOCc4ccccc4)[C@@H]3CC[C@H]2C(=O)N1c1ccc(F)cc1F`, for which the z-score in test [1] was -0.246 (inactive); in test [3], 1.17 (inactive); in [4], -0.56 (inactive); in test [5], 0.512 (inactive); in test [6] it was -1.36 (inactive); in test [7] it was 2.35. The z-score in test [8] was -0.409 (inactive); in test [9], 0.18 (inactive); in test [10], 0.343; in test [11], 0.504; in test [12], -0.23; in test [13] it was 0.688. Besides, the z-score is 0.635 in [14]; 1.13 in test [15]; 1.51 in [16]; -0.371 (inactive) in test [17]; -0.261 in test [18]; -1.57 in [19]. For the same compound, the z-score in test [20] was -1.03 (inactive). In addition, the composite z-score in test [2] was -0.391.
With `CC(CCN1CCCc2nc(C)c(C)cc21)=NO[C@@H](C)c1cc(-c2c(C)cc(C)cc2C)no1`, the z-score in test [1] was 1.22 (inactive); in [3], 3.44 (inactive); in test [4], 0.762 (inactive); in [5] it was 1.35 (inactive); in test [6], 0.465 (inactive); in test [7], 0.124. Moreover, the z-score was -1 (inactive) in [8]; -0.469 (inactive) in test [9]; 0.221 in [10]; 0.91 in test [11]; -0.0581 in test [12]; 1.42 in test [13]. Further, the z-score in [14] is -0.603; in test [15] it was -0.843; in [16], 3.04; in test [17] it was -0.127 (inactive); in test [18], -0.0137; in [19] it was -1.08. The z-score in test [20] was -0.102 (inactive). For the same compound, the composite z-score in [2] is 0.0402.
Take `CC(C)=CCCC(C)=CCON=C1C[C@@H](O)[C@@H](O)[C@@H]2[C@@H]3C(=O)N(c4ccc(F)cc4F)C(=O)[C@@H]3CC[C@H]12`: the z-score in test [1] is -0.061 (inactive); in test [3], 13.7 (active); in [4] it was 0.545 (inactive); in test [5], 2.8 (inactive); in [6] it was -0.87 (inactive); in test [7], -0.0997. Also, the z-score was -0.0501 (inactive) in test [8]; -1.83 (inactive) in [9]; -4.58 in test [10]; -1.39 in test [11]; 0.719 in test [12]; 0.0201 in test [13]. Moreover, the z-score was -3.06 in [14]; 0.579 in [15]; -2.26 in test [16]; 0.866 (inactive) in [17]; -0.786 in test [18]; -1.55 in test [19]. Moreover, the z-score in [20] is 0.619 (inactive). Besides, the composite z-score in test [2] came out at 0.173.
For `CCOC(=O)[C@H](CC(C)C)NC(=O)CCC1CC(OC(=O)NCc2cccc3ccccc23)CC2(CCCC(COC(=O)NCCCN3CCCC3=O)O2)O1` (stereo not given in full), the z-score in test [1] is 0.261 (inactive); in [3], 0.51 (inactive); in test [4], 0.936 (inactive); in test [5], 0.662 (inactive); in test [6], 0.295 (inactive); in test [7], 0.285. In addition, the z-score in test [8] is 1.51 (inactive); in test [9], 0.133 (inactive); in [10], -0.877; in [11], 0.367; in test [12] it was 1.15; in test [13], -0.839. The z-score in [14] was -0.0471; in [15] it was -1.31; in [16], 0.106; in test [17] it was -0.636 (inactive); in test [18], -0.555; in test [19], -1.15. Moreover, in test [20], the z-score is 0.489 (inactive). In addition, the composite z-score in [2] is -0.177.
